# From PubChem BioAssay AID720542 (National Center for Advancing Translational Sciences (NCATS), 2013)
# In all, about 360,000 compounds went through this assay and about 740 (0.21%) were called active. Roughly 2% stayed inconclusive and do not appear here. The sample holds actives, similar compounds and a random draw of the others, so the mix is not that of the screen. Unmarked numbers belong to inactive results. Calls come from the whole dose curve; as a rule, active = well fitted inhibition curve with a large enough effect; inconclusive = small, poorly fitted or top-dose-only effect; inactive = no such curve, though single readings can be large or run the other way.
# Tested on: Plasmodium falciparum AMA1 (3D7) - RON2 peptide interaction
# Test: qHTS for Inhibitors of AMA1-RON; Towards Development of Antimalarial Drug Lead: Primary Screen; note: nearly all actives have a fitted effect of over 45% in size;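 for activity change, negative = inhibition: 0% = vehicle wells and -100% = peptide control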
# Settings: AlphaScreen AMA1-biotinylated RON2 peptide binding; series mostly up to 58.2 µM; activity change, negative = inhibition: at the top concentration
# Source text: Plasmodium, the causative agent of malaria, is one of the world's deadliest parasitic diseases. Currently there is no vaccine available and there is widespread resistance to common anti-malarial drugs. This warrants novel, alternative approaches for developing improved therapy. During infection, one such essential interaction is between two parasite proteins, the apical membrane antigen1 (AMA1) that is translocated onto the merozoite surface and the rhoptry neck protein 2 (RON2), which is transferred to the red blood cells (RBC) membrane during invasion (Besteiro et.al., 2009). Recently, the Miller lab has shown that the interaction between AMA1 and RON2 is essential for junction formation of the parasite with the host cell (Srinivasan et.al., 2011). The binding of the RON2 peptide to the hydrophobic pocket in AMA triggers the formation of the moving junction which provides a firm anchor for the parasite to pull itself into the RBC using its actin-myosin motor; an irreversible step that commits the parasite for invasion. Only one AMA1 and RON2 genes exists in Plasmodium and there are no alternate pathways. Moreover, the region corresponding to RON2 peptide is conserved in all P. falciparum isolates for which sequences are available. The key residues in the AMA1 hydrophobic pocket that binds RON2 are also conserved and indicate a functional constraint governing this essential step in invasion since a short RON2 peptide (RON2L) corresponding to the binding region on AMA1 is sufficient to compete with the native RON2 protein and inhibits invasion (Tonkin et.al, 2011). Therefore, developing small molecule inhibitors of this interaction offers a promising target opening a new arena for anti-malarial therapeutics drug design.
# In collaboration with the Miller lab, a quantitative High Throughput Screen using the AlphScreen technology was developed using a recombinant his-tagged AMA1 and a biotinylated RON2 peptide. This fluorescent screen was assayed against the NIH Molecular Libraries Small Molecule Repository (MLSMR). Inhibition of this protein-protein interaction is the desired outcome of this assay. However, due the limitations of this AlphaScreen assay, a large number of artifacts were observed. An AlphaScreen counterscreen was run to identify the true inhibitors, triage compound activity, and weed out false positives.
# NIH Chemical Genomics Center [NCGC]
# NIH Molecular Libraries Probe Centers Network [MLPCN]
# Assay Submitter (PI): Louis Miller, National Institute of Allergy and Infectious Disease (NIAID)
# Two microliters of his-tagged AMA1 3D7 allele protein (final concentration 25 nM) was dispensed into a 1,536-well assay plate. Small molecules and positive control peptides were pin-transferred (23 nL or 46 nL) via Kalypsys pin-tool equipped with a 1,536-pin array, resulting in final compound and peptide concentration ranges of 91.5 nM - 57.2 µM, and 15.6 nM - 2.00 µM, respectively. Unlabeled RON2 peptide or R1 peptide ([…]) that specifically binds the 3D7 AMA1 was used as a positive control that inhibited the binding of RON2L to AMA1. After 15 minutes incubation, 1 uL of biotinylated RON2 peptide (final concentration 25 nM) or buffer were dispensed and the assay plate was incubated for an additional 30 minutes at room temperature and protected from light. This was followed by an addition of 1 uL mixture of donor and acceptor beads (10 ug/mL final concentrations for each). The plates were incubated for 30 min at room temperature and read using the EnVision(R) plate reader (PerkinElmer). Maximum inhibition response was normalized to the positive control signal while no inhibition response was normalized to the DMSO treated wells.
# Potency is the fitted concentration of half-maximal effect.
Compound,"activity change, negative = inhibition [%]",Potency
CN(C)c1ccc(C(CC(=O)O)C(=O)O)cc1 (stereo not given),-25.3,–
COc1ccc2c(c1)c(=Cc1ccc(N(C)C)cc1)c1cc(-c3ccccc3)[n+](C)n12,–,17.8 µM (active)
CCCC1(C(=O)OC)NC(c2ccco2)C2C(=O)N(C)C(=O)C21 (stereo not given),-5.83,–
CC(C)CC(=O)N1CCN(Cc2ccccc2Br)CC1,–,20 µM (active)
O=C(NC(=O)c1ccc(Cl)c(Cl)c1)OC1CCS(=O)(=O)C1 (stereo not given),0.692,–
N#Cc1cccc(CSc2nnc(CCCO)n2-c2ccccc2)c1,11.9,–
COc1ccc(-c2nc3c(s2)CCc2onc(-c4ccc(Br)cc4)c2-3)cc1,7.5,–
CS(=O)(=O)c1ccc(Cl)c(NC(=O)COC(=O)c2ncc(Cl)c(Cl)c2Cl)c1,7.73,–
O=C(Nc1ccc2c(c1)nc1n2CCCCC1)c1cc(S(=O)(=O)N2CCOCC2)ccc1Cl,-0.329,–
CN1CCN(Cc2nc3cc(NC(=O)COc4ccc([N+](=O)[O-])cc4)ccc3n2C)CC1,7.7,–
CSc1c(SCc2ccccc2)cnn(Cc2ccccc2)c1=O,-9.7,–
C=CCc1cccc2cc(C(=O)Nc3ccc(NC(C)=O)cc3)c(=O)oc12,-3.69,–
COc1cccc(-c2ccc3c(c2)N(Cc2ccccc2OC)C(=O)C(C)S3)c1 (stereo not given),-17.7,–
COc1ccccc1/C=N/N1CCN(Cc2ccccc2Cl)CC1,–,15.8 µM (active)
COc1ccc(/C(N)=N/OC(=O)Oc2ccccc2)cc1,-11.4,–
CCOc1ccccc1NC(=O)Cn1ncc2ccc([N+](=O)[O-])cc21,-2.2,–
O=c1ccc2cc(S(=O)(=O)NCCCc3ccccc3)ccc2[nH]1,1.59,–
CCn1cc(/C=C2/SC(=S)NC2=O)c(C)n1,-5.21,–
CCCCN(C(=O)c1ccc(OC(F)(F)F)cc1)c1c(N)n(CCC)c(=O)[nH]c1=O,5.06,–
O=C(O)CSC(NC(=O)c1cccnc1)(C(F)(F)F)C(F)(F)F,-2.41,–
Cc1ccc(NC(=O)CN2CCCCC2)c2c1CC(C)(C)O2,-1.13,–
O=S(=O)(Nc1cc(S(=O)(=O)N2CCOCC2)ccc1N1CCCC1)c1cccs1,21.9,–
C=CC(=O)Nc1ccc(Nc2ccnc(Nc3ccc(N4CCN(C)CC4)cc3)n2)cc1,–,15.8 µM (active)
NC(=O)CCCC1=NS(=O)(=O)c2ccccc2N1,8.24,–
CN(C)c1ccc(CSc2ccccc2)cc1,–,8.91 µM (active)

Compound,"activity change, negative = inhibition [%]",Potency
COc1ccc(C2(CNC(=O)C(c3ccccc3)c3ccccc3)CCOCC2)cc1OC,1.8,–
N#Cc1ccc(/C=C2\CCn3c2nc2cc(C(=O)O)ccc2c3=O)cc1,-7.09,–
O=C(CSc1nnc(-c2ccncc2)o1)Nc1cccc(Cl)c1,8.5,–
CSc1ccc(/C=N/N2CCN(Cc3ccccc3Cl)CC2)cc1,–,14.1 µM (active)
OC(c1ccc(Cl)cc1)C(CN1CCOCC1)c1ccccc1 (stereo not given),-4.17,–
CCN(c1ccc(NC(=O)COC(=O)CCc2nc3ccccc3n2-c2ccccc2)cc1)C(C)C,–,10 µM (active)
COC(=O)c1c(NC(=O)C(=O)N2CCCCC2)sc2c1CC(C)(C)OC2,50.7,–
Cc1ccc(OCC(=O)Nc2cccc3c2CCCC3)cc1C,10.4,–
CC(CC(=O)Nc1ccc(F)cc1F)S(=O)(=O)c1ccc2c(c1)NC(=O)CO2 (stereo not given),-11.5,–
O=[N+]([O-])c1ccc(Sc2n[nH]c(-c3ccco3)n2)nc1,6.13,–
COCCN(CC(=O)Nc1ccccc1C)S(=O)(=O)c1ccc(S(=O)(=O)N2CCCC2)cc1,2.33,–
CCCN(CCC)CC(O)COc1ccccc1C(=O)Nc1ccccc1 (stereo not given),-11.6,–
CC1=C(C(=O)Nc2ccccc2)C(c2cccs2)C(C#N)=C(SCC#N)N1 (stereo not given),59.5,–
CN(C)c1ccc(Nc2c3c4c(cccc4n(C)c2=O)C(=O)c2ccccc2-3)cc1,–,4.47 µM (active)
CCCN(CCC)S(=O)(=O)c1ccc(C(=O)N2CC3CCC(CC3)C2)cc1,-4.87,–
COc1ccc(CCNC(=O)C(=O)NCC2OCCN2S(=O)(=O)c2ccc(OC)c(C)c2)cc1 (stereo not given),9.2,–
CCCCN1C(=O)CCC(C(=O)O)C1c1ccc(OC)cc1 (stereo not given),-2.98,–
O=C(NCCOc1ccccc1F)Nc1ccc(Br)cc1,-2.52,–
CCOC(=O)N1CCN(C(=O)COCc2cc(-c3ccc4c(c3)OCO4)on2)CC1,5.8,–
Cc1coc(C)c1C(=O)CC1(O)C(=O)N(C)c2ccc(Cl)cc21 (stereo not given),-2.7,–
CN(C)/C=C(/C(=O)c1ccc(F)cc1)S(=O)(=O)c1ccc(F)cc1,-2.22,–
CC(C)NC(=S)NN=C1CCCCCCCCCCC1,25.2,–
CC(=O)c1ccc(NC(=O)C(C)NCc2ccc(Cl)cc2)cc1 (stereo not given),0.354,–
COC(=O)c1ccc(OCC(O)CN(CCO)CC(O)Cn2ccc3ccccc32)cc1 (stereo not given),9.1,–
O=C(CN1C(=O)NC2(CCCCCCC2)C1=O)NCc1ccc(F)cc1,2.43,–
